Reference: PubChem BioAssay (NCATS)
A number with no mark means an inactive call. Records with an inconclusive call do not appear. Active and inactive are the calls of the source. Calls follow the shape of the dose curve; as a rule, active = well fitted curve in the direction sought with a large enough effect; inconclusive = small, poorly fitted or top-dose-only effect, or another doubt; inactive = no such curve, though single readings can be large; an effect the other way counts as inactive or inconclusive. Residues, ends and D or L forms follow the SMILES beside them. *: point of attachment. Cbz = O=C(OCc1ccccc1)*

Target: Arylsulfatase A (Homo sapiens) (UniProt P15289)
Sequence (P15289 whole entry, looked up): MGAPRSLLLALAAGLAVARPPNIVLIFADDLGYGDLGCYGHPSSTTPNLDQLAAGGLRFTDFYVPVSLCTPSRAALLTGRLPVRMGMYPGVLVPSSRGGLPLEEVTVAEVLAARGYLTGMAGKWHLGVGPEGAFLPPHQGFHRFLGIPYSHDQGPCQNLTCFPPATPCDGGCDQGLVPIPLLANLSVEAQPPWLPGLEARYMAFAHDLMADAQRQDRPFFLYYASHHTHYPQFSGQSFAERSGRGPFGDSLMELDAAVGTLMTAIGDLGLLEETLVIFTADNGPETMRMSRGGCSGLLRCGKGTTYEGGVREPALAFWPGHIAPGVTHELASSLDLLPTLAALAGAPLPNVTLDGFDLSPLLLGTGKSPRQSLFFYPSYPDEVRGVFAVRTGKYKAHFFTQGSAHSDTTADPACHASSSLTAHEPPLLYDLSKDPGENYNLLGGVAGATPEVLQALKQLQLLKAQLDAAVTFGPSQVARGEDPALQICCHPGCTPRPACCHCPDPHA
Assay: qHTS screen for enhancers of Arylsulfatase A (ASA1): LOPAC Validation Assay (AID 720538); as to activity change, positive = activation: 0% is about no effect
Conditions: ASA enzyme activity, LOPAC qHTS enhancer assay; series mostly up to 57.5 µM; activity change, positive = activation: at the top concentration
How it was run: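 SV40-transformed skin fibroblasts from an MLD patient (ASA-I179S) were treated with compounds for 48h at 37 degree C, then lysed with 0.5mM pNCS final substrate for 14h at room temperature; NaOH stop, fluorescence read (Ex=525 nm; Em=598 nm).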

SMILES	activity change, positive = activation	outcome
c1ccc(C(NCc2cccnc2)(c2ccccc2)c2ccccc2)cc1	-58.3%	–
COc1cc(CC(=O)O)ccc1O	-22.1%	–
NOCC(=O)O	-18.2%	–
CC(=O)/C(C)=N/O	–	inactive; inhibitor; fitted 1.0691 uM
COC(=O)C(N)Cc1ccc(Cl)cc1 (stereo not drawn)	-22.7%	–
C[C@H](NC(=O)/C(C#N)=C/c1ccc(O)c(O)c1)c1ccccc1	-31.3%	–
Nc1nc2c(nc(Br)n2C2OC3COP(=O)(O)O[C@@H]3C2O)c(=O)[nH]1 (stereo partly drawn)	25.9%	–
COc1cc(N)c(Cl)cc1C(=O)OCCN1CCCCC1	–	inactive
CC(O)C(O)[C@H]1CNc2nc(N)[nH]c(=O)c2N1 (stereo partly drawn)	23.2%	–
CC(C)[C@H](NC(=O)OCc1ccccc1)C(=O)N[C@H](C=O)Cc1ccccc1 (Cbz-Val-Phe-aldehyde)	-59.9%	–
N=C(N)c1ccc(N)cc1	–	inactive
COc1cc(/C=C(\C#N)C(=O)Nc2nnc(C(F)(F)F)s2)ccc1OCc1ccc(C(F)(F)F)cc1C(F)(F)F	–	inactive
Cc1cc2c(cc1Cl)N(C(=O)Nc1ccnc3ccccc13)CC2	-30.8%	–
c1ccc(C(NCCNC(c2ccccc2)c2ccccc2)c2ccccc2)cc1	-5.94%	–
N[C@H](C(=O)O)c1cc(O)cc(O)c1	12.7%	–
O=C(O)c1ccccc1Nc1ccccc1	–	inactive; inhibitor; fitted 8.4921 uM
NC1CCN(O)C1=O (stereo not drawn)	-37.5%	–
CC(C)(CO)Cc1cc(C(C)(C)C)c(O)c(C(C)(C)C)c1	-9.98%	–
S=C(S)N1CCCC1	–	inactive

SMILES	activity change, positive = activation	outcome
COc1ccc(CCn2nnnc2C2(c3ccc(C)cc3)CC2)cc1	–	inactive
N[C@@H](CCCC(=O)O)C(=O)O	–	inactive
[N-]=[N+]=Nc1ccc(C(=O)CSC[C@H](NC(=O)CC[C@H](N)C(=O)O)C(=O)NCC(=O)O)cc1	-7.45%	–
COc1ccc(CCN(C)CCc2ccc(OC)c(OC)c2)cc1OC	-9.6%	–
CCn1c(=O)[nH]c2cc(Cl)c(Cl)cc21	15.5%	–
Clc1nccc2c1ccc1ccccc12	16.7%	–
CCSC(=N)N	-41%	–
CCCn1c(=O)c2c(ncn2C)n(CCC)c1=O	–	inactive; inhibitor; fitted 8.4921 uM
Cn1c(=O)c2[nH]c(-c3ccc(S(=O)(=O)O)cc3)nc2n(C)c1=O	8.98%	–
Cc1ccc2c(c1)C(N1CCN(C)CC1)=Nc1cccnc1N2	-3.25%	–
N=C(N)SCCN	29.4%	–
CC(/C=C/c1cccc(Oc2ccc(F)cc2)c1)N(O)C(N)=O (stereo not drawn)	12.8%	–
CCCCCCCCCCC/C=C\C(C)(C)/C=C\CCCC(=O)O	–	inactive
O=c1[nH]ccc2c(O)cccc12	-27.8%	–
N#CC(C#N)=C(N)/C(C#N)=C/c1ccc(O)cc1	-38.2%	–
NC1C=CC=C(C(=O)O)C1 (stereo not drawn)	-12.8%	–
COC(=O)[C@H](NC(=O)c1cc(-c2ccccc2)nc2ccccc12)c1ccccc1	4.29%	–
CN1CCN(c2nc3cc(C(F)(F)F)ccc3n3cccc23)CC1	–	inactive

Tested on: not listed separately
Assay: qHTS for compounds that reverse cellular toxicity of Amyloid beta (A-beta) peptide in yeast: LOPAC Validation Assay (AID 720559);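 also: plate controls were DMSO for no effect and equimolar ferric chloride plus clioquinol rescue for full effect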
Conditions: yeast expressing A-beta; series mostly up to 46.1 µM; growth rescue, positive = activation: at the top concentration
How it was run: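 Yeast cells expressing toxic A-beta were combined with pinned compounds in growth medium and incubated 48 hr at 30 C. Growth was read as absorbance at 600 nm and normalized to DMSO and to an equimolar FeCl3/clioquinol positive control.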

SMILES	growth rescue, positive = activation
CC(=O)SC1CC2=CC(=O)CC[C@]2(C)C2CC[C@@]3(C)C(CC[C@@]34CCC(=O)O4)C12 (stereo partly drawn)	-7.04%
COc1cc(/C=C(\C#N)C(=O)Nc2nnc(C(F)(F)F)s2)ccc1OCc1ccc(C(F)(F)F)cc1C(F)(F)F	4.1%
O=C(O)c1ccccc1Nc1ccccc1	-20.6%
NC1CCN(O)C1=O (stereo not drawn)	-0.536%
[N-]=[N+]=Nc1ccc(C(=O)CSC[C@H](NC(=O)CC[C@H](N)C(=O)O)C(=O)NCC(=O)O)cc1	6.54%
O=c1[nH]ccc2c(O)cccc12	-3.18%
N#CC(C#N)=C(N)/C(C#N)=C/c1ccc(O)cc1	1.09%

Tested on: not listed separately
Assay: qHTS for Activators of Parkin Expression: LOPAC Validation Assay (NLuc Reporter) (AID 720572;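 also: 0% = DMSO and 100% = positive control compound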)
Conditions: Parkin promoter NanoLuc reporter cells, luminescence; series mostly up to 46.1 µM; activation: at the top concentration
How it was run: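 Neuronal line stably carrying a FLuc/NLuc coincidence reporter under the Parkin promoter, seeded 24 h, then dosed in 7-point series for 24 h at 37 C. NLuc luminescence read after FLuc; normalized to DMSO and positive control (100%).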

SMILES	activation
c1ccc(C(NCc2cccnc2)(c2ccccc2)c2ccccc2)cc1	3.18%
COc1cc(CC(=O)O)ccc1O	-0.492%
NOCC(=O)O	-1.03%
CC(=O)/C(C)=N/O	-1.9%
COC(=O)C(N)Cc1ccc(Cl)cc1 (stereo not drawn)	-8.65%
Nc1nc2c(nc(Br)n2C2OC3COP(=O)(O)O[C@@H]3C2O)c(=O)[nH]1 (stereo partly drawn)	2.26%
COc1cc(N)c(Cl)cc1C(=O)OCCN1CCCCC1	-16.6%
CC(O)C(O)[C@H]1CNc2nc(N)[nH]c(=O)c2N1 (stereo partly drawn)	0.132%
CC(C)[C@H](NC(=O)OCc1ccccc1)C(=O)N[C@H](C=O)Cc1ccccc1 (Cbz-Val-Phe-aldehyde)	10.5%
N=C(N)c1ccc(N)cc1	-2.12%
N[C@H](C(=O)O)c1cc(O)cc(O)c1	-6.6%
S=C(S)N1CCCC1	-4.57%
COc1ccc(CCn2nnnc2C2(c3ccc(C)cc3)CC2)cc1	3.84%
N[C@@H](CCCC(=O)O)C(=O)O	-0.739%
COc1ccc(CCN(C)CCc2ccc(OC)c(OC)c2)cc1OC	1.48%
Clc1nccc2c1ccc1ccccc12	5.5%
CCSC(=N)N	1.09%
CCCn1c(=O)c2c(ncn2C)n(CCC)c1=O	3.63%
Cc1ccc2c(c1)C(N1CCN(C)CC1)=Nc1cccnc1N2	3.82%
N=C(N)SCCN	-6.54%
CC(/C=C/c1cccc(Oc2ccc(F)cc2)c1)N(O)C(N)=O (stereo not drawn)	-11.1%
CCCCCCCCCCC/C=C\C(C)(C)/C=C\CCCC(=O)O	7.81%
NC1C=CC=C(C(=O)O)C1 (stereo not drawn)	-1.47%
CN1CCN(c2nc3cc(C(F)(F)F)ccc3n3cccc23)CC1	-0.962%
